Compound activity from PubChem BioAssay.
SARS PLpro yeast: blocks SARS-CoV papain-like protease in a yeast assay; S. cerevisiae expressing SARS-CoV PLpro, growth rescue; Potency, µM (doses to about 32.9 µM), without a hit: at the highest dose activity, positive = growth rescue, usual class: activators; hit rate 0.19% among 330,000; AID 485353; note: potency is the fitted concentration of half-maximal effect; 0% is about no effect; nearly all actives have a fitted effect of over 55% in size
Pf growth 48h: P. falciparum growth inhibition at 48 hours (one generation); P. falciparum luciferase growth in erythrocytes, 48 h; Potency, µM (titrated, usually from 28.7 µM), inactives show at the top dose activity change, negative = inhibition, usual class: inhibitors; hit rate 5.9% among 310,000; active = well fitted inhibition curve with a large enough effect; inconclusive = small, poorly fitted or top-dose-only effect, or another doubt; inactive = no such curve, though single readings can be large or run the other way; note: potency is the fitted concentration of half-maximal effect; % is set by controls: 0 for no effect and ±100 for the full control effect
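Compounds are pin-transferred into medium, infected erythrocytes (2% hematocrit, 0.1% parasitemia final) are added, and plates sit one parasite generation at 37 C in 5% CO2. Detection reagent is then added and luminescence measured.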
NS1 function inh: inhibitors of influenza NS1 protein function; Potency, µM (highest dose often 46.1 µM), for the others: at the top dose activity, positive = more growth; hit rate 0.4% among 270,000; AID 2326; note: potency is the fitted concentration of half-maximal effect; actives are rising curves; nearly all actives have a fitted effect of over 50% in size
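Read-out: OD600 growth recovery of NS1-expressing budding yeast. Cells grown overnight at 30C in -URA glucose medium, washed, resuspended and diluted 1:100 in 2% galactose assay medium, pH 6.0. Same strain lacking NS1 served as positive control.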
CHX counter-1: counter-screen for Shiga toxin inhibitors: cycloheximide protein synthesis inhibition; max response, %; AID 2314; hit rate 12% among 300,000; cell reporter, cycloheximide protein synthesis inhibition counterscreen; in the data active = max response mostly above about 13%, no sharp cut-off; inactive = mostly below about 14%; note: read at 38.3 µM for the half of the compounds with a filed dose; 0% is about no effect
Pf growth 96h: P. falciparum growth inhibition at 96 hour, primary screen for plastid delayed-death inhibitors. P. falciparum luciferase reporter growth, 96 h. Potency, µM (top dose mostly 28.7 µM), without a hit: at the highest dose activity change, negative = inhibition, hits mostly inhibitors. hit rate 6.9% among 320,000. AID 504834; active = well fitted inhibition curve with a large enough effect; inconclusive = small, poorly fitted or top-dose-only effect, or another doubt; inactive = no such curve, though single readings can be large or run the other way; note: potency is the fitted concentration of half-maximal effect; % is set by controls: 0 for no effect and ±100 for the full control effect
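Parasite growth measured via integrated firefly luciferase reporter in P. falciparum. Infected erythrocytes at 2% hematocrit, 0.05% parasitemia final were treated 96 hours at 37 C under 5% CO2, and luminescence was read.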
Shiga inhibitor: inhibitors of Shiga toxin in Vero cells | Vero cells, Shiga toxin protein synthesis inhibition reporter | hit rate 9.2% among 290,000 | AID 2315 | inhibition, % at 38.7 µM; in the data active = inhibition mostly above about 28%, no sharp cut-off; inactive = mostly below about 43%; note: 0% is about no effect
CHX counter-2: protein synthesis counter-screen activity for Shiga toxin hits; shares compounds with Shiga inhibitor; Cycloheximide counterscreen, protein synthesis reporter, Shiga toxin assay; Potency, µM (top dose mostly 38.3 µM), for the others: at the top dose activity (activation), actives largely listed as activators; hit rate 3% among 510; AID 2318; note: potency is the fitted concentration of half-maximal effect; 0% is about no effect
* marks the source's active call; other numbers are inactive results; u = inconclusive; x = no result given; + = active, no number; [ ] = dose if it differs, or a comment. Sampled rows, rich in hits. Any-hit rate of the full collection: about 21%. Unless noted, calls come from the whole dose curve.

SMILES	SARS PLpro yeast	Pf growth 48h	NS1 function inh	CHX counter-1	Pf growth 96h	Shiga inhibitor	CHX counter-2
COc1cc(NC(=O)c2cccnc2)c(Cl)cc1NC(=O)c1ccccc1	0%	9%	6%	-3	18%	-5	x
O=C(NC1CCCCC1)c1cccc(S(=O)(=O)N2CCCCC2)c1	2%	9%	4%	-2	4.1µM*	71*	-4%
Cc1cccc(C(=O)Nc2scc(CC(C)C)c2C(=O)O)c1	-18%	7%	-27%	-4	-9%	40*	1%
CC(C)Cc1nc2oc3c(NCC4CCCO4)ncnc3c2c2c1CCC2 (stereo not drawn)	-2%	u	-31%	-4	4.7µM*	58*	-4%
Cc1ccccc1Nc1nc(N)nc(CSc2nc3ccccc3s2)n1	-3%	-26%	-3%	10	u	9	x
O=C(NCCc1c[nH]c2ccccc12)C(F)(F)F	-3%	0%	u	10	38%	43*	-1%
CNc1snc(C)c1C(=O)OC(C)C(=O)Nc1ccc(F)cc1 (stereo not drawn)	13%	u	x	x	u	x	x
CCn1c2ccccc2c2cc(NC(=O)c3cccc([N+](=O)[O-])c3)ccc21	4%	u	4%	9	41%	61*	-3%
CC1(C)CC(=O)C=C(Nc2ccc(C(=O)O)c(O)c2)C1	0%	11%	6%	-3	u	-6	x
Cc1ccc(CNC(=O)[C@@H](NC(=O)C2CCN(C(=O)[C@@H]3CCCN3)CC2)C(C)C)cc1	-2%	21%	7%	-2	36%	-1	x
Cc1ccc(CC(=O)NCc2cccnc2)cc1	0%	12%	x	-1	4%	-8	x
O=C(Nc1ccccc1Cl)c1cnccn1	-1%	18%	-16%	11	-83%	41	x
CCOc1ccc2nc(NC(=O)CN3CCN(c4ccccn4)CC3)sc2c1	x	u	0%	14	u	56*	4%
CC(=O)c1ccc(NC(=O)Nc2ccc(NS(=O)(=O)c3ccc(C)cc3)cc2)cc1	3%	u	7%	-7	4%	-17	x
COC(=O)c1ccc(C)c(NC(=O)CCSc2ccc(Cl)cc2)c1	10%	-1%	u	10	-9%	100*	-3%
O=S(=O)(c1ccsc1)N1CC=C(c2ccccc2)CC1	2%	-19%	-6%	2	-13%	35*	u
Cc1oc(S(=O)(=O)N2CCOCC2)cc1C(=O)Nc1ccc(Cl)cc1	0%	18%	1%	2	-20%	-12	x
Cc1cc2c(=O)n(C)c(SCC(=O)Nc3cccc(O)c3)nc2s1	1%	u	-2%	-5	18%	5	x
O=C(COc1ccc2ccccc2c1)NCC1CCCO1 (stereo not drawn)	-1%	44%	4%	-2	-26%	39*	3%
CCN(CC)S(=O)(=O)c1ccc(C(=O)NCCc2ccccn2)cc1	-2%	-9%	x	11	21%	45*	3%
Cc1ccc2c(N)[nH]nc2n1	-1%	43%	16%	11	-14%	82*	-1%
Cc1cc(C)n(-c2nc(SCCN(C)C)c3c4c(sc3n2)COC(C)(C)C4)n1	-3%	1.9µM*	6%	-4	1.5µM*	80*	-5%
O=C(O)c1cn2c3c(ccc(Cl)c3c1=O)OCC2	0%	45%	-4%	-3	27%	21	x
CCOC(=O)N1CCN(C(=O)Nc2ccc3nc(C)c(C)nc3c2)CC1	1%	u	12%	6	11%	136*	-2%
CCOc1ccc(N(CC(=O)NCc2ccc3c(c2)OCO3)C(=O)c2csnn2)cc1	-9%	-10%	1%	4	-10%	37*	1%
SMILES	SARS PLpro yeast	Pf growth 48h	NS1 function inh	CHX counter-1	Pf growth 96h	Shiga inhibitor	CHX counter-2
Clc1nssc1=Nc1ccc(Br)cc1	-20%	17%	x	11	-27%	59*	5%
Cc1nonc1OCCCNc1ccc([N+](=O)[O-])cc1Cl	0%	0%	x	14	-23%	116*	u
O=C(CN1CCN(c2ncc(C(F)(F)F)cc2Cl)CC1)NC(=O)NCc1ccccc1	3%	1%	4%	2	-8%	68*	0%
CC(=O)[C@@H]1[C@@H]2C(=O)N(c3ccc(F)c(Cl)c3)C(=O)[C@@H]2C2c3ccccc3C=CN21 (stereo partly drawn)	14%	u	15%	-3	u	+	-1%
O=C(Cc1c[nH]c2ccccc12)NCc1ccc(Cl)cc1	-2%	2%	-20%	10	57%	30*	7%
CCCCn1c(N)c(N(C)C(=O)c2ccc(Br)o2)c(=O)[nH]c1=O	0%	4%	x	x	16%	x	x
O=C1NC(=Nc2ccc(O)cc2)S/C1=C\C=C\c1ccco1	1%	u	7%	3	u	47*	u
CC1CCCCN1CCCNc1c(C=O)c(=O)[nH]c2ccccc12 (stereo not drawn)	-4%	0%	16%	-2	-2%	-3	x
Cc1ccc(N2CCN(C(=O)c3ccccc3NC(=O)c3ccccc3C(=O)O)CC2)cc1	19%	34%	24%	3	13%	39*	-1%
O=C1ON=C(c2ccccc2)/C1=C/c1ccc(OS(=O)(=O)c2ccccc2)cc1	0%	15%	5%	8	32%	29*	0%
O=C1CCCC(=O)C1=C1SCCCS1	2%	3%	5%	-3	-9%	-11	x
CN(c1ccc(O)cc1)c1nc(-c2cccs2)cs1	0%	-12%	0%	-4	3%	-6	x
CCC(=O)N1CCN(c2ccc(NC(=O)c3ccc(Br)o3)cc2)CC1	0%	23%	-8%	3	0%	22*	7%
C/C(=N\Nc1ccc(S(=O)(=O)N2CCCCC2)cn1)c1ccc(O)cc1	-11%	u	x	x	u	x	x
COc1ccc2nc3cc(Cl)ccc3c(NCCCN3CCN(CCCNc4c5ccc(Cl)cc5nc5ccc(OC)cc45)CC3)c2c1	x	x	x	10	x	34*	0%
O=C(NCc1nc2ccccc2[nH]1)c1cccc(S(=O)(=O)N2CCCC2)c1	2%	x	-2%	-4	-27%	-11	x
CSc1ccc(S(=O)(=O)NCC(=O)OCC(=O)N2CCCC2=O)cc1[N+](=O)[O-]	2%	0%	x	x	20%	x	x
N#CCCN(C(=O)COC(=O)c1ccc2ccccc2n1)c1ccccc1	2%	-8%	x	x	-10%	x	x
CCOC(=O)CNc1ccc2c(c1)OCO2	-12%	u	9%	15	228%	-5	x
O=C(Nc1ncc2c(n1)-c1ccccc1CC2)c1cccc(Cl)c1	-22%	9%	-47%	2	28%	33*	u
Cc1cc(OCC(=O)NCc2ccccn2)cc(C)c1Br	-25%	14%	-8%	2	u	47*	6%
